Our source for the growth values is PubChem BioAssay (NCI).

Molecules are shown by their SMILES. The panel holds about 83,000 compounds, 20% with a hit somewhere; the sample as a whole holds those more often.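 In brief: 96-well plates, 48 h treatment, single concentration, percent growth endpoint.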 Values without a mark were called inactive. Calls of active or inactive are those of the source.

The subject of this experiment is NCI-H226 lung. The experiment can be described thus: NCI-60 one-dose screen, 48 h (100 = growth as untreated, 0 = no growth, -100 = all killed). The settings on record: 10 µM unless noted. The protocol:
Growth inhibition of the NCI-H226 human Non-Small Cell Lung tumor cell line is measured as a screen for anti-cancer activity. Cells are grown in 96 well plates and exposed to the test compound for 48 hours. Compounds are tested at a single concentration, which is 10^-5 M for most compounds. The reported endpoint is percent growth (GI% or GIPRCNT), where numbers from 0 - 100% represent growth inhibition, and numbers from -100% - 0 represent cell death. For example, a value of 40 represents 60% growth inhibition. A value of 0 means no net growth occurred over the course of the experiment. A value of -40 indicates 40% of cells at the beginning of the experiment died by the end of the experiment. A value of -100 means all cells are dead at the end of the experiment.
NCI-60 Human Tumor Cell Lines Screen was performed using the standard one-dose NCI protocol, which is described in more detail at https://dtp.cancer.gov/discovery_development/nci-60/default.htm.
Compounds with GIPRCNT values below 10 were considered active. Activity score was based on GIPRCNT using the following formula: […]
Score is 0 for GIPRCNT values of 100 or above, 50 for GIPRCNT values of 0, and 100 for GIPRCNT values of -100.
As to `CC(=O)Cc1ccccn1`, the growth was 98%.

For the compound `Oc1ccc(-c2nc3ccccc3s2)cc1CN(Cc1ccccn1)Cc1ccccn1`, the growth was 5.38% (active). On to `C#C[C@]1(O)CC[C@H]2[C@@H]3CC=C4c5sc(-c6cccc(Br)c6)nc5CC[C@]4(C)[C@H]3CC[C@@]21C`, for which the growth is 97.9%.

As for `O=C(CC(=O)c1ccccc1F)Nc1ccc([N+](=O)[O-])cc1`, the growth is 86.2%. In the case of `CCN(C(=O)CCl)C(C)(C)C(SSSC(c1ccc(Cl)cc1)C(C)(C)N(CC)C(=O)CCl)c1ccc(Cl)cc1` (stereo not given), the growth is 104%. For the compound `O=[N+]([O-])c1ccc(N=Nc2c(NNc3ccc([N+](=O)[O-])cn3)cc(S(=O)(=O)O)c3ccccc23)nc1`, the growth was 95.8%. Next, `CNCCCn1c2c(c3ccc(Cl)cc3c1=O)C(=O)c1cc(OC)cnc1-2`: 43%; `Nc1nc(N)c2cc(NCc3ccc(Cl)c(Cl)c3)ccc2n1`: -74.8% (active); `C/C(=N\Nc1ccc([N+](=O)[O-])cn1)c1ccc(N)cc1`: 109%. Take `COc1ccc(/C=C/C(=O)CCC(=O)O)cc1OC`: the growth is 102%. For `Oc1c(C(Nc2cccc3ccccc23)c2ccccc2)ccc2cccnc12` (stereo not given), the growth was 50.6%. Turning to `Cc1nn(-c2cccc(Cl)c2)c(C)c1N=Nc1ccc(Br)cc1`, the growth was 101%. Next, `CCCCCCCC/C=C/CCCCCCCC1=NC(C)(C)CN1c1ccccc1`: 99%. As for `c1ccc(-c2ccc(-c3ccccc3)[nH]2)cc1`, the growth was 86.5%. On to `O=C(O)C(CCc1ccccc1)NCc1ccccc1` (stereo not given), for which the growth was 106%. With `Cc1ccc(Nc2cccc3ccccc23)cc1`, the growth is 90.1%. Turning to `COc1ccc(-c2cc(C(=O)Nc3ccc(Br)cc3)nc3[nH]c(=O)sc23)cc1`, the growth was 63.4%. The result for `CCCCCCCCCCCC1=NC(C)(C)CN1CCO` reads 88.2%; that for `CCOC(=O)c1ccc(NC(=O)CSC(N)=O)cc1`, 116%; that for `CC(C)(C)c1ccc(C(=O)Nc2sc3cc(O)ccc3c2C(N)=O)cc1`, 101%.

Consider `CCc1onc(-c2ccc(OC)cc2)c1-c1ccccc1OCCN(CC)CC`, for which the growth was 93.5%.

Turning to `CC[C@]1(O)C[C@H]2CN(CCc3c([nH]c4ccccc34)C(C(=O)OC)(c3cc4c(cc3OC)N(C)[C@H]3[C@@](O)(C(=O)OC)[C@H](OC(C)=O)[C@]5(CC)[C@@H]6C[C@@H]6CN6CC[C@]43[C@@H]65)C2)C1` (stereo not given in full), the growth was -25.3% (active). `COc1ccc(C(=O)O)cc1.[Ag]`: the growth was 101%. With `CCN1C(=O)/C(=C/N2N=C(c3ccc(Cl)cc3)CC2c2ccc(OC)cc2)SC1=S` (stereo not given), the growth was 93%. For `O=S(=O)(Cc1ccc(Cl)cc1Cl)c1ccc(Cl)cc1`, the growth was 69.3%. As for `COc1cnc2c(c1)C(=O)c1c-2n(CCCN2CCNCC2)c(=O)c2cc(Cl)ccc12`, the growth was 18.6%. For the compound `FC(F)(F)c1nn[nH]n1`, the growth was 94.8%. Regarding `O=C1/C(=C/c2ccccc2)SC(=Nc2ccccc2)N1Nc1ccccc1`, the growth is -40.1% (active).

On to `CCn1c(Cc2ccccc2Nc2c(Cl)cccc2Cl)nnc1SCC(=O)Nc1cccc(OC)c1`, for which the growth is 83.3%. With `CC(C)OC1OC(OC(C)C)C(OC(C)C)OC1OC(C)C` (stereo not given), the growth is 99.9%.

Turning to `COc1ccc(/C=C(\C#N)c2cc(OC)c(OC)c(OC)c2)cc1`, the growth was -8.11% (active). `CN1C2CCC1/C(=C\c1ccc(Cl)cc1)C(=O)/C2=C/c1ccc(Cl)cc1`: the growth is 73.8%.

As for `O=C(CCCN1CCC(O)(c2ccc(Br)cc2)CC1)c1ccc(F)cc1`, the growth was 99.5%. The result for `O=C1N(Cc2ccccc2Cl)c2ccccc2C12NN=C(c1ccccc1)S2` (stereo not given) reads 67.5%; that for `O=c1c2cc(Br)cc(Br)c2nc(-c2ccc(Cl)cc2)n1/N=C\c1ccccc1F`, 51.2%. In the case of `O=C(O)c1cc2cc(OCc3ccccc3)ccc2[nH]1`, the growth was 107%.

As to `O=C(NNC(=O)c1cccc(Cl)c1)c1ccccc1`, the growth was 96.2%. As for `Cc1cccc2nc3ccccc3c(Nc3ccc(NS(C)(=O)=O)cc3)c12`, the growth was 5.12% (active). The result for `CCN1C(=O)N(CC)C2C1NC(=O)N2/N=C/C=C/c1ccccc1` (stereo not given) reads 74.9%. Consider `CCN(CC)CCNC(=O)C(F)(F)C(F)(F)C(F)(F)F`, for which the growth is 93.7%.
